Data reported in PubChem BioAssay (Tox21).
Results filed as inconclusive are left out. Activity calls are given as the source filed them. Calls come from the whole dose curve; as a rule, active = well fitted activation curve with a large enough effect in the signal ratio in the repeat runs (not every such curve was filed as active); inconclusive = weak or mixed curves, or effect the other way; inactive = flat fitted curve, though single readings scatter; the % refers to the signal ratio.

Each compound was assayed against Estrogen receptor beta (Homo sapiens) (UniProt Q92731) (assay: qHTS assay to identify small molecule agonists of the estrogen receptor beta (ER-beta) signaling pathway (AID 1259377)). Conditions: ER-beta-UAS-bla HEK293T, beta-lactamase FRET ratio, 16 h; series mostly up to 92.4 µM; activation: at the top concentration.
Source text: U.S. Tox21 Program National Center for Advancing Translational Sciences [NCATS] NIH Chemical Genomics Center [NCGC] U.S. Environmental Protection Agency [EPA] National Institutes of Environmental Health Sciences [NIEHS] National Toxicology Program [NTP] U.S. Food and Drug Administration [FDA] Tox21 Assay Overview: Estrogen receptor (ER), a nuclear hormone receptor, plays an important role in development, metabolic homeostasis and reproduction. Two subtypes of ER, ER-alpha and ER-beta, have similar expression patterns with some uniqueness in both types. Endocrine disrupting chemicals (EDCs) and their interactions with steroid hormone receptors like ER causes disruption of normal endocrine function. To identify the compounds that activate ER signaling, an ER beta-UAS-bla GripTite cell line (Life technologies, Madison, WI, USA) containing a beta-lactamase reporter gene under the control of an Upstream Activator Sequence (UAS) was used to screen Tox21 10K compound library.
Tox21 Assay Protocol Summary: ER-beta-UAS-bla HEK293T cells were dispensed at 2,000 cells/5 uL of assay medium containing 2% charcoal stripped FBS per well into black wall/clear-bottom 1536-well plates using a Multidrop Combi (ThermoFisher Scientific, Waltham, MA) dispenser. After the assay plates were incubated at a 37C and 5% CO2 for 6 hr, 23 nL of compounds dissolved in DMSO, positive controls or DMSO only was transferred to the assay plate by a Pintool station (Kalypsys, San Diego, CA). The plates were incubated at 37C and 5% CO2 for 16 hr. Then 1 uL of LiveBLAzerTM B/G FRET substrate was added using a BioRAPTR FRD (Flying Reagent Dispenser, Aurora Discovery, San Diego, CA). After the plates were incubated at room temperature for 2 hours, fluorescence intensity was measured by an Envision plate reader (PerkinElmer, Shelton, CT).
% is set by controls: 0 for no effect and ±100 for the full control effect.

Chain of Estrogen receptor beta (Homo sapiens) (Q92731 whole entry, looked up): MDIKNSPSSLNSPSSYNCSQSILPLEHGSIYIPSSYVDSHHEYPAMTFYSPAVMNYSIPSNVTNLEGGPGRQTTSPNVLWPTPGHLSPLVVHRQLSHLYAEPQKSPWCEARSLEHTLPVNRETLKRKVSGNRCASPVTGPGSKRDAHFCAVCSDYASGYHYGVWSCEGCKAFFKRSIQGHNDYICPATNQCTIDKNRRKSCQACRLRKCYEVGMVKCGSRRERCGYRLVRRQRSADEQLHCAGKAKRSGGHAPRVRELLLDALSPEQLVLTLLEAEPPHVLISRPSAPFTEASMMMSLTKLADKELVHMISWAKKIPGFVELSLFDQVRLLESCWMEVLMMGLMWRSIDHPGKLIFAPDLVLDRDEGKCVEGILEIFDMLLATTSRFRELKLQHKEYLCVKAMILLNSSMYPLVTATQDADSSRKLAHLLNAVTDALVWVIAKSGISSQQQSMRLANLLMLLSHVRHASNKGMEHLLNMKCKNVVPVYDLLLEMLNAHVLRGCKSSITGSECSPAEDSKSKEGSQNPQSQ

Row | SMILES | activation
1 | C/C(=C\c1ccc(C(=O)O)cc1)c1ccc2c(c1)C(C)(C)CCC2(C)C | -1.61% [at 42.5 µM] (inactive)
2 | Cc1ccc2sc3cccc(C)c3c2c1 | -0.131% (inactive)
3 | COc1cc([C@@H]2c3cc4c(cc3[C@@H](O[C@@H]3O[C@@H]5CO[C@@H](C)O[C@H]5[C@H](O)[C@H]3O)[C@H]3COC(=O)[C@H]23)OCO4)cc(OC)c1O | 0.0958% (inactive)
4 | N#CCCOCCC#N | -0.526% (inactive)
5 | O=[N+]([O-])c1ccc(O)c2ncccc12 | -8.11% [at 42.5 µM] (inactive)
6 | CC(CC(C)(C)C)CC(C)(C)CC(C)(C)C (stereo not given) | -0.94% [at 42.5 µM] (inactive)
7 | O=C(CCN1CCC(c2ccccc2)C1)c1ccc2c(c1)OCCO2 (stereo not given) | 4.41% [at 42.5 µM] (inactive)
8 | Oc1ccc(Cl)cc1C1CCCC1 | 3.2% (inactive)
9 | CSc1nnc(C(C)(C)C)c(=O)[nH]1 | 4.7% (inactive)
10 | O=c1[nH]cccc1O | -3.98% (inactive)
11 | CCSCC | -0.443% (inactive)
12 | CN(C/C=C/c1ccccc1)Cc1cccc2ccccc12 | -2.61% [at 42.5 µM] (inactive)
13 | CC(=O)Nc1ccc(N=Nc2cc(C)ccc2O)cc1 | -1.06% (inactive)
14 | Cc1ccc2n[nH]nc2c1 | -0.41% (inactive)
15 | c1ccc2cc3c4ccccc4c4ccccc4c3cc2c1 | -0.935% (inactive)
16 | O=C(NCc1ncc(C(F)(F)F)cc1Cl)c1c(Cl)cccc1Cl | -2.71% (inactive)
17 | Cc1ccc(Cl)c(N)c1Cl | -0.0958% (inactive)
18 | CC(C)(c1ccc(Oc2ccc(N)cc2)cc1)c1ccc(Oc2ccc(N)cc2)cc1 | -2.15% (inactive)
19 | C=COCCCC | -1.98% (inactive)
20 | Clc1ccc2c(Cl)ccnc2c1 | 0.0696% (inactive)

Row | SMILES | activation
21 | Cc1ccc(C=O)cc1 | 7.02% [at 42.5 µM] (inactive)
22 | CCC(O)CO (stereo not given) | -1.78% (inactive)
23 | Nc1cc([N+](=O)[O-])cc(Cl)c1O | -0.659% (inactive)
24 | c1ccc(-c2nc3ccccc3[nH]2)cc1 | -1.49% (inactive)
25 | NC(=O)C1CO1 (stereo not given) | 2.19% (inactive)
26 | C=CC(C)(C)O | -1.76% (inactive)
27 | Cc1cc(C)c(O)c(C(C)(C)C)c1 | 0.0521% (inactive)
28 | CC(C)(C)c1ccc(OC2CCCCC2O)cc1 (stereo not given) | -3.98% (inactive)
29 | C=CC(=O)OCC(Br)CBr (stereo not given) | 0.0077% (inactive)
30 | NCc1cccc(C2CCN(C(=O)c3ccc(C#Cc4ccccc4F)o3)CC2)c1 | -4.3% (inactive)
31 | O=C1OC(O)C(C(Cl)Cl)=C1Cl (stereo not given) | -2.36% (inactive)
32 | COc1cc(OC)nc(NC(=O)NS(=O)(=O)Nc2ccccc2C(=O)N(C)C)n1 | -3.31% (inactive)
33 | CCc1cccc(C)c1N(C(=O)CS(=O)(=O)O)C(C)COC (stereo not given) | -2.8% (inactive)
34 | CN1CC[C@H](c2c(O)cc(O)c3c(=O)cc(-c4ccccc4Cl)oc23)[C@H](O)C1 | -7% [at 42.5 µM] (inactive)
35 | CC(C=O)c1ccccc1 (stereo not given) | 1.38% (inactive)
36 | CCOC(=O)C1=NN(c2ccc(Cl)cc2Cl)C(C)(C(=O)OCC)C1 (stereo not given) | -1.57% (inactive)
37 | CCCC(C)C=O (stereo not given) | -0.279% (inactive)
38 | CCOC(=O)[C@H](C)O | 9.62% (inactive)
39 | CC(c1cc(C(C)(C)C)cc(C(C)(C)C)c1O)c1cc(C(C)(C)C)cc(C(C)(C)C)c1O | -1.37% (inactive)
40 | O=C(Nc1ccccc1)c1cc(Cl)ccc1O | -3.68% (inactive)
